Screens: PubChem BioAssay, several laboratories
EBV LMP1 NFkB: inhibitors of Epstein-Barr LMP1-induced NF-kappaB reporter; AID 504558; inhibition, % at 12.5 µM; hit rate 0.69% among 350,000; LMP1-induced NF-kappaB luciferase reporter cells, luminescence; in the data active = inhibition above about 41%
TRPM1 prom inh: reduces MITF-dependent TRPM1 promoter luciferase signal; SK-MEL-5 TRPM1 promoter luciferase, 24 h; inhibition, % at 12.5 µM; hit rate 0.83% among 330,000;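 active = mean inhibition across replicates of 60% or more, whatever share of single replicates reaches that level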
TROY NFkB inh: TROY signaling inhibition. AID 1347056. hit rate 0.98% among 360,000. Q293 LMP1-TROYcd NF-kB luciferase reporter, 4 h. inhibition, % at 10 µM;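 active = compounds whose plate-normalised and pattern-corrected inhibition of the luciferase reporter signal at the single screening dose is 50% or more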
TWEAK Fn14 block: TWEAK-Fn14 signaling inhibition | TWEAK-stimulated Fn14 reporter cells, luciferase luminescence, 8 h | inhibition, % at 10 µM | hit rate 2% among 360,000; in the data active = inhibition above about 50%
HIF-2a inh: HIF-2a inhibition; 786-0 RCC cells HIF-2a reporter, luciferase luminescence, overnight; AID 624352; inhibition, % at 18.8 µM; hit rate 0.72% among 360,000;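 active = inhibition of the luminescence signal of 40% or more relative to plate controls, in a single-dose primary screen at 18.75 µM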
Peg3 prom inh: Peg3 promoter activity inhibition | AID 588405 | HeLa PEG-Prom luciferase reporter, luminescence, overnight | hit rate 1.7% among 360,000 | inhibition, % at 20 µM;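 active = inhibition of at least 50% at 20 µM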
A number is an active result; - = inactive; . = no result shown. A selection: hits, their analogues and other compounds. The true share with any hit is near 4%.

SMILES	EBV LMP1 NFkB	TRPM1 prom inh	TROY NFkB inh	TWEAK Fn14 block	HIF-2a inh	Peg3 prom inh
O=CNc1c(Br)cc2c(c1Br)Cc1cc(Br)ccc1-2	-	-	-	-	-	-
COc1ccc(-c2ccnc3cc(C(=O)O)nn23)cc1	57	-	-	-	-	-
CC(=O)c1ccc(NC(=O)/C(Cl)=C/c2ccccc2)cc1	-	-	71.2	-	-	-
O=c1oc2c(O)c(O)cc3c(=O)oc4c(O)c(O)cc1c4c23	-	-	-	88	-	-
Cn1c(=O)c2c(nc(Oc3ccc4ccccc4c3)n2C)n(C)c1=O	-	-	-	50.7	-	-
CCc1n[n+](CC(=O)c2ccccc2)c(N)s1	52	-	58	82	-	-
Cc1cc(O)c(-c2cc(O)c(C)cc2O)cc1O	-	-	-	-	-	69.6
COc1ccc(CC(=O)OCC(=O)N2CCCc3ccccc32)cc1	-	-	-	-	-	-
CCCN(CC(=O)Nc1ccccc1C)C(=O)c1ccc(N2CCCC2)c([N+](=O)[O-])c1	-	-	-	-	-	-
CC1CCCC(C)N1CCCNC(=O)c1cc2c(s1)-c1ccccc1OC2 (stereo not given)	-	61.4	-	-	-	79.0
Cc1cc(C(=O)CSc2nc3ccccc3[nH]2)c(C)n1CC1CCCO1 (stereo not given)	-	-	-	-	-	102
COc1ccc(-c2cc3nc(C)cc(N)n3n2)cc1	-	-	-	60	-	-
CCC1C/C(=C\c2cc(OC)c(OC)cc2OC)C(=O)/C(=C/c2cc(OC)c(OC)cc2OC)C1 (stereo not given)	-	-	-	-	-	-
O=C(NN=Cc1cccc([N+](=O)[O-])c1)c1cccc2ccccc12	-	-	-	-	-	-
N#Cc1c(-c2cccc(F)c2)cc(-c2ccccc2)nc1Br	-	-	-	-	-	-
O=C1c2cccc3c([N+](=O)[O-])ccc(c23)C(=O)N1Cc1cccnc1	-	-	64.2	-	-	-
CCN1CCN(C(=O)CN(CC)S(=O)(=O)c2ccc(F)cc2)CC1	-	-	-	-	-	-
CCc1ccc2[nH]c(=O)c(CN(Cc3ccccc3)C(=O)Nc3ccccc3OC)cc2c1	-	-	55	-	-	-
Oc1ccccc1C=NNc1nc2ccccc2s1	-	-	-	57.2	-	-
N/C(=N\OC(=O)c1ccc(Cl)cc1)c1[nH]ncc1Br	-	-	-	65	-	-
Cc1cccc(NC(=O)c2nc[nH]c2C(=O)N(C)Cc2ccccc2)c1	-	-	-	-	-	-
C=CCNc1nc(NCC)nc(N2CCOCC2)n1	-	-	-	-	-	-
Nc1ccc(-c2cnc(N)c(C(=O)c3cccnc3)n2)cn1	67	-	-	79	-	-
COc1ccc2c(c1OC)C(=O)OC2Nc1nc(-c2ccc([N+](=O)[O-])cc2)cs1 (stereo not given)	-	-	-	-	-	-
CC(C)c1ccc(/C=C/C(=O)O)cc1	-	-	-	-	-	-
SMILES	EBV LMP1 NFkB	TRPM1 prom inh	TROY NFkB inh	TWEAK Fn14 block	HIF-2a inh	Peg3 prom inh
COc1ccc(-c2cc(=O)oc3cc(OC(=O)C4CCCCC4)ccc23)cc1	-	-	-	54	-	-
O=C(N/N=C/c1cc([N+](=O)[O-])ccc1O)c1cccc2cc[nH]c12	-	74	-	-	-	-
O=[N+]([O-])c1cc(F)c2cccnc2c1O	-	-	-	-	-	-
CCC(NC(=O)C1CCCC1)c1ccccc1 (stereo not given)	-	-	-	-	-	-
Cc1ccc(CNC(=O)CN2NS(=O)(=O)c3ccccc3C2=O)cc1	-	.	-	-	-	-
COc1cc(C=O)ccc1OCCCOc1ccccc1[N+](=O)[O-]	-	-	-	-	-	-
Cc1ccnc(NC(=O)c2cccc(NC(=O)CC3SC(N4CCCCC4)=NC3=O)c2)c1 (stereo not given)	-	-	-	-	-	-
CC1(C)CC(NC(=O)c2ccc(F)cc2)CC(C)(C)N1	-	.	-	-	-	-
O=C(O)c1cc(O)ccc1NC(=O)C(c1ccccc1)c1ccccc1	-	-	61	110	-	-
COc1ccc(C=C(C(C)=O)C(=O)c2ccccc2)cc1	.	.	-	-	-	-
O=C(OCC(=O)N1CCc2ccccc21)c1ccccc1[N+](=O)[O-]	-	-	-	60	-	-
